According to the supplement of paper PMC11732987, “Enantioselective OTUD7B fragment discovery through chemoproteomics screening and high-throughput optimisation” (Communications Chemistry, 2025):

Assays:
Assay in all cases: log2 ratio of Biotin-Ahx-Ub-VS probe labelling (fragment/DMSO); higher = less target engagement (more negative = stronger competition), active = hit call of the paper (q ≤ 0.05, log2 ratio ≤ -1)
Conditions in all cases: compound concentration: 200 uM; treatment time: 3 h
USP42 = biological target: T1, USP42 (UniProt Q9H9J4)
T1 sequence (whole entry): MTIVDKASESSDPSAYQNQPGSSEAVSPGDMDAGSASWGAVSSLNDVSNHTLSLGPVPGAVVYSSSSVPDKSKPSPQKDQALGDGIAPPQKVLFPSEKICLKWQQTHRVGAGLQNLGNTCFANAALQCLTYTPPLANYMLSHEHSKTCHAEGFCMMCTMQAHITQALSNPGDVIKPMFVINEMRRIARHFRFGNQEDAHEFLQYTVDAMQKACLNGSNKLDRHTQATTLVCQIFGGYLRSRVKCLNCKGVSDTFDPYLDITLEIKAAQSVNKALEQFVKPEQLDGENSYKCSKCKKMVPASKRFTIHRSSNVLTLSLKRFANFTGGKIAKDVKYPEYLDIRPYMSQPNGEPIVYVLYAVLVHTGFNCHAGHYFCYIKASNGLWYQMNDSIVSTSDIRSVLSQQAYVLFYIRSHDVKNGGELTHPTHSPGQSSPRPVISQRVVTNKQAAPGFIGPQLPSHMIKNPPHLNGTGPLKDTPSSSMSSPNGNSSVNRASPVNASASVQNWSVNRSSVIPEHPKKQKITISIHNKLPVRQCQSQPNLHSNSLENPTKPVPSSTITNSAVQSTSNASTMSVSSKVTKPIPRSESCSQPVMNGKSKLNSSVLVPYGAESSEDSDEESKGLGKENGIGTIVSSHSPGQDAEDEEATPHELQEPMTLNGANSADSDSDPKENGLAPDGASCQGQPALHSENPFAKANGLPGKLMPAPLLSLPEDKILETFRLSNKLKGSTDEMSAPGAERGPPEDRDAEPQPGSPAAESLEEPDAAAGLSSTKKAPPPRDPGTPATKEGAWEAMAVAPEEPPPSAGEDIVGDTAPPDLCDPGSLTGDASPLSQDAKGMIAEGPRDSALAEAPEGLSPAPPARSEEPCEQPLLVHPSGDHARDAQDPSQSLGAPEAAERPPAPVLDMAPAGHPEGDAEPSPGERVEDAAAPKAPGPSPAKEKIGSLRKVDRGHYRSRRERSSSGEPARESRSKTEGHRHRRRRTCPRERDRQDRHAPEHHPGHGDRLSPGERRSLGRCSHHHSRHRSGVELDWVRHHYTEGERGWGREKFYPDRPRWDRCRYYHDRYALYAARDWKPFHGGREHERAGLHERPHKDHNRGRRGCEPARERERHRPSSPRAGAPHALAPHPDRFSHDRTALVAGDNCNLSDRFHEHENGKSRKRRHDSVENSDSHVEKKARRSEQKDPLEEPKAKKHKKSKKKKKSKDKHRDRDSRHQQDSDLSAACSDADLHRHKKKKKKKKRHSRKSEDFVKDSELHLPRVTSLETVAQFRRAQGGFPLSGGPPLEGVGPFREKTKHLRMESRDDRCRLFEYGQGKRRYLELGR
Outline: (§1)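 HEK293T lysate, 495 µg per sample in Tris/CHAPS/IGEPAL buffer with protease inhibitors, was treated in triplicate with fragment at 200 µM or vehicle for 3 h and then with Biotin-Ahx-Ub-VS at 0.5 µM final for 1 h. Labelled DUBs were NeutrAvidin-enriched, digested with LysC and trypsin, and run by diaPASEF LC-MS/MS. Spectronaut label-free quantities were global-median-normalised, and values are average log2 fragment/vehicle ratios by unpaired t-test on proteins with ≥2 unique peptides.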

USP46 = USP46 (UniProt P62068)
Sequence of USP46 (P62068 whole entry): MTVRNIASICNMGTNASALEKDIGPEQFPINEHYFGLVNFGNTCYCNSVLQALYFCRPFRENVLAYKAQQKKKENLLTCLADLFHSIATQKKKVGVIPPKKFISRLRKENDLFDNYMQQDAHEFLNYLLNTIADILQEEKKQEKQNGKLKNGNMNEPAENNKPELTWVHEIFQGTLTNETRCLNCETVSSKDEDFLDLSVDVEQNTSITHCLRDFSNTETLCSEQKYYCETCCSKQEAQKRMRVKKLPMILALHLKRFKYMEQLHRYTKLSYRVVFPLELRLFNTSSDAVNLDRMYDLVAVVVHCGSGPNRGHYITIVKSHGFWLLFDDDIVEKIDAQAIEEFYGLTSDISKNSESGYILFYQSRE
Outline: as §1

USP47 = biological target: T2, USP47 (UniProt Q96K76)
T2 sequence (whole entry): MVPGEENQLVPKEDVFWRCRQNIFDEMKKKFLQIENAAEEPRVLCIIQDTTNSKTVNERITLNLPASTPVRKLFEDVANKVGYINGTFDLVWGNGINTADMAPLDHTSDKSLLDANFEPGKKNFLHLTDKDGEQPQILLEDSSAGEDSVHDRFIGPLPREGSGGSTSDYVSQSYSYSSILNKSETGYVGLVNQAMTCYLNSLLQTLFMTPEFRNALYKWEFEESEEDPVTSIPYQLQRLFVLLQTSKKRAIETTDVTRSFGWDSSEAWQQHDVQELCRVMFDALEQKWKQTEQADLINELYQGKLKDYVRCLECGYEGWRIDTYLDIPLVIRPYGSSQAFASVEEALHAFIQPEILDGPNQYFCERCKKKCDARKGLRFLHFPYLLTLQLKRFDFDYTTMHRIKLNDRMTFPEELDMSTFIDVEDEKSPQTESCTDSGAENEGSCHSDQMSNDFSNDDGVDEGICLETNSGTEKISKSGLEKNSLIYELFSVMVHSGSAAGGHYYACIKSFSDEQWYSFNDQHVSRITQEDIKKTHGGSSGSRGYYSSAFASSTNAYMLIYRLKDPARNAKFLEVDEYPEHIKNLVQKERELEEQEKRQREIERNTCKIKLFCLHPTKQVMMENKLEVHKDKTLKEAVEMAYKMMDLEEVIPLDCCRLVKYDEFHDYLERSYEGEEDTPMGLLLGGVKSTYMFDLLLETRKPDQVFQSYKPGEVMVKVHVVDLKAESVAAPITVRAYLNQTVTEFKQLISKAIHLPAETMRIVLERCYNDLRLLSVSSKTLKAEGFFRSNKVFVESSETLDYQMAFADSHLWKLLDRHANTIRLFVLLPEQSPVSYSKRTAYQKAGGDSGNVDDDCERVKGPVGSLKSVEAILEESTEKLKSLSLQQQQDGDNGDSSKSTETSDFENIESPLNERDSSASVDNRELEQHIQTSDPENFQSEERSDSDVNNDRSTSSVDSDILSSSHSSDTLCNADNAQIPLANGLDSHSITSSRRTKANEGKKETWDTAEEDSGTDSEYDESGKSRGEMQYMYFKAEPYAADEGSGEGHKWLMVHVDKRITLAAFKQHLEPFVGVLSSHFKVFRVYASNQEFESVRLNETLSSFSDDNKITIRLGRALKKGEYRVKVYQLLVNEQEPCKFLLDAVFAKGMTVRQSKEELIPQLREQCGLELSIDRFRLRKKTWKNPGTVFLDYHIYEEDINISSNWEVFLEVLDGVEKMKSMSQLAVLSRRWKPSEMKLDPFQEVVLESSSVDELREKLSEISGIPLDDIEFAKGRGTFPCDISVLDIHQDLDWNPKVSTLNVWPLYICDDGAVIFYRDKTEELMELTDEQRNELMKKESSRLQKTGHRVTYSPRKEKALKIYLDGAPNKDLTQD
Outline: as §1

USP48 = biological target: T3, USP48 (UniProt Q86UV5)
T3 sequence (whole entry): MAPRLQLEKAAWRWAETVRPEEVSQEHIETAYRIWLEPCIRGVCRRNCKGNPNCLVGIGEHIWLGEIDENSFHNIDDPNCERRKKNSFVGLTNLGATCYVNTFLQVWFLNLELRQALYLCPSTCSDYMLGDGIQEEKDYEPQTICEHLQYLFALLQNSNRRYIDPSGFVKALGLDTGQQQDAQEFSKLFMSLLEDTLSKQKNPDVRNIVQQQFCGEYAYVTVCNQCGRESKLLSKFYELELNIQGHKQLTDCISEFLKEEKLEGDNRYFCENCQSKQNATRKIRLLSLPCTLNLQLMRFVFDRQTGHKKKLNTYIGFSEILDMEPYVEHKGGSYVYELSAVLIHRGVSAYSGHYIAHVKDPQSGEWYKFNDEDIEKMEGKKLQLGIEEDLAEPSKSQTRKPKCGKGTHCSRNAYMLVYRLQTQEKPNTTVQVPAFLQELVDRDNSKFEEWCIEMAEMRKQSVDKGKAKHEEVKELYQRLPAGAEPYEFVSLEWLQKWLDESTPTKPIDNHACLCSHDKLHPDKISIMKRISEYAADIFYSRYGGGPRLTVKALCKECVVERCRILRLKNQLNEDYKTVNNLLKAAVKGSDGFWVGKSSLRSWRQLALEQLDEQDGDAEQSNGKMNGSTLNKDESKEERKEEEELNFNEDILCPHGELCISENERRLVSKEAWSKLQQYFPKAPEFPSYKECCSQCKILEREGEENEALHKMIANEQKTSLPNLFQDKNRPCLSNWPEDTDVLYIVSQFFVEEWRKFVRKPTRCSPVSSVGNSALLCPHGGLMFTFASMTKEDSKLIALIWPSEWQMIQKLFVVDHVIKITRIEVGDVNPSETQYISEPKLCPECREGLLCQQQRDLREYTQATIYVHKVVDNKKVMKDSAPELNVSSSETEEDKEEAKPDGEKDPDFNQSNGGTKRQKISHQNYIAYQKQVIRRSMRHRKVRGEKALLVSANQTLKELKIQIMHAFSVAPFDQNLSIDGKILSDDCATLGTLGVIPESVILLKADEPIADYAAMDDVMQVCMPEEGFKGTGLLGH
Outline: as §1

USP5 = biological target: T4, USP5 (UniProt P45974)
T4 sequence (whole entry): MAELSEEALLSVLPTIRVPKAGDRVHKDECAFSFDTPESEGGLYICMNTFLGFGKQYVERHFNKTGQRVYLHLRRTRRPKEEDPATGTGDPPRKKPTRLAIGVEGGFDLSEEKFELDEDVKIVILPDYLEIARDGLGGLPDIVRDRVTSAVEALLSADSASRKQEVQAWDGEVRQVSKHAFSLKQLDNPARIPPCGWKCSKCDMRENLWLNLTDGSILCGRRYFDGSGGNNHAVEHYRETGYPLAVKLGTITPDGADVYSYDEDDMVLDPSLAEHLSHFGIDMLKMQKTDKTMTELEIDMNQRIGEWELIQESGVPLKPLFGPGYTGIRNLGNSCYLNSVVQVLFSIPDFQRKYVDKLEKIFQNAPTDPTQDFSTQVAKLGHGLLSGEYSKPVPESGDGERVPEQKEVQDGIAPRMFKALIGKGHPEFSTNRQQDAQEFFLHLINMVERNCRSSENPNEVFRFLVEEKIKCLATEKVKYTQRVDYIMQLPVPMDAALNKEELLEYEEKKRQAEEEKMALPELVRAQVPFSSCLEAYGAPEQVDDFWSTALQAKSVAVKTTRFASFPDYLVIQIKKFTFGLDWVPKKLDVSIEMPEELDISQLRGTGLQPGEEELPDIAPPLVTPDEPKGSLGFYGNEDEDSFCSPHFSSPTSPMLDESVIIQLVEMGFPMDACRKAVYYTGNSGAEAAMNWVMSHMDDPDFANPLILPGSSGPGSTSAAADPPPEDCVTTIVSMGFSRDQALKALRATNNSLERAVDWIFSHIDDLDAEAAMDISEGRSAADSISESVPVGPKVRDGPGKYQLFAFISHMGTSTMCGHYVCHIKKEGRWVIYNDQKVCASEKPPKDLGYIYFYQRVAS
Outline: as §1

USP54 = USP54 (UniProt Q70EL1)
Sequence of USP54 (Q70EL1 whole entry): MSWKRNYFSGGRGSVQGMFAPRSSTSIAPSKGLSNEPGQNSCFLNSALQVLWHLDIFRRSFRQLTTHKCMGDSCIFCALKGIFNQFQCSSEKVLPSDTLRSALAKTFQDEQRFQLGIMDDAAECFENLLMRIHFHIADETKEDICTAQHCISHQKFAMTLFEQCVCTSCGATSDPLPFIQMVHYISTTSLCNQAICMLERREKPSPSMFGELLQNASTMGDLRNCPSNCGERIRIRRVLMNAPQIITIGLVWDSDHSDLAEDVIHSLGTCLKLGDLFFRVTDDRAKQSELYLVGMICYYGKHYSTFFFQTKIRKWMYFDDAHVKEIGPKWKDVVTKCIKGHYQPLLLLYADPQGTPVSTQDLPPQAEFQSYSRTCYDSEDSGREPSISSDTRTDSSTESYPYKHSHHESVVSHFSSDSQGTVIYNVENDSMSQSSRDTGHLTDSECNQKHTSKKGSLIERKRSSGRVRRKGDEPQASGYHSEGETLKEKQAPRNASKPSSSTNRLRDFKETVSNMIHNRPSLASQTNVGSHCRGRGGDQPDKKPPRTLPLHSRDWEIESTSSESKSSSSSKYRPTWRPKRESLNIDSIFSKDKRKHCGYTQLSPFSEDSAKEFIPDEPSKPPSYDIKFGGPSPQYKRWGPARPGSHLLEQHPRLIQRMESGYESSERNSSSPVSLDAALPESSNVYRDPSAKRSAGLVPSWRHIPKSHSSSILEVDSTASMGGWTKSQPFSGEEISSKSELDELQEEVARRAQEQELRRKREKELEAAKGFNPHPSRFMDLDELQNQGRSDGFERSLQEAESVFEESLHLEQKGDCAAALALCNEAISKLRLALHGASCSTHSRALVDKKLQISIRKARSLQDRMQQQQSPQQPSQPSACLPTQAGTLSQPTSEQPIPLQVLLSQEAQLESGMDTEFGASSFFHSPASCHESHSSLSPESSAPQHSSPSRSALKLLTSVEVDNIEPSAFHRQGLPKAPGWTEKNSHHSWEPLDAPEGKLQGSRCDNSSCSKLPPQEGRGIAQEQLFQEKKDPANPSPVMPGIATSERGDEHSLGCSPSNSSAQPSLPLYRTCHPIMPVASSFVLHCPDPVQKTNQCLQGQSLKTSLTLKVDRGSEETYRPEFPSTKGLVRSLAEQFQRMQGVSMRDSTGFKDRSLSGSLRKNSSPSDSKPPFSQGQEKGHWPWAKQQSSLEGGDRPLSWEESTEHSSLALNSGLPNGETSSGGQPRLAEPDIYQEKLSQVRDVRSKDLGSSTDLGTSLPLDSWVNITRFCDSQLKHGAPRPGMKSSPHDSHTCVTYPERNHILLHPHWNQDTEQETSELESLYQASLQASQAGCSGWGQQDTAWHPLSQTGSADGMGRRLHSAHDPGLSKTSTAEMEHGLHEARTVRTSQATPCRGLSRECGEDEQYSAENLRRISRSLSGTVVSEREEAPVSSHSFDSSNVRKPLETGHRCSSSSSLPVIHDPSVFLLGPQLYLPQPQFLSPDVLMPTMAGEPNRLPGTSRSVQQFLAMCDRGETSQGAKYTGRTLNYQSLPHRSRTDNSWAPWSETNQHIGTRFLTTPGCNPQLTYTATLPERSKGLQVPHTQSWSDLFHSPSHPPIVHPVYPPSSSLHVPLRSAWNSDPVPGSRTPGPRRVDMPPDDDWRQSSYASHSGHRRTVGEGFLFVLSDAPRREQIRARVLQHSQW
Outline: as §1

USP7 = USP7 (UniProt Q93009)
Sequence of USP7 (Q93009 whole entry, looked up): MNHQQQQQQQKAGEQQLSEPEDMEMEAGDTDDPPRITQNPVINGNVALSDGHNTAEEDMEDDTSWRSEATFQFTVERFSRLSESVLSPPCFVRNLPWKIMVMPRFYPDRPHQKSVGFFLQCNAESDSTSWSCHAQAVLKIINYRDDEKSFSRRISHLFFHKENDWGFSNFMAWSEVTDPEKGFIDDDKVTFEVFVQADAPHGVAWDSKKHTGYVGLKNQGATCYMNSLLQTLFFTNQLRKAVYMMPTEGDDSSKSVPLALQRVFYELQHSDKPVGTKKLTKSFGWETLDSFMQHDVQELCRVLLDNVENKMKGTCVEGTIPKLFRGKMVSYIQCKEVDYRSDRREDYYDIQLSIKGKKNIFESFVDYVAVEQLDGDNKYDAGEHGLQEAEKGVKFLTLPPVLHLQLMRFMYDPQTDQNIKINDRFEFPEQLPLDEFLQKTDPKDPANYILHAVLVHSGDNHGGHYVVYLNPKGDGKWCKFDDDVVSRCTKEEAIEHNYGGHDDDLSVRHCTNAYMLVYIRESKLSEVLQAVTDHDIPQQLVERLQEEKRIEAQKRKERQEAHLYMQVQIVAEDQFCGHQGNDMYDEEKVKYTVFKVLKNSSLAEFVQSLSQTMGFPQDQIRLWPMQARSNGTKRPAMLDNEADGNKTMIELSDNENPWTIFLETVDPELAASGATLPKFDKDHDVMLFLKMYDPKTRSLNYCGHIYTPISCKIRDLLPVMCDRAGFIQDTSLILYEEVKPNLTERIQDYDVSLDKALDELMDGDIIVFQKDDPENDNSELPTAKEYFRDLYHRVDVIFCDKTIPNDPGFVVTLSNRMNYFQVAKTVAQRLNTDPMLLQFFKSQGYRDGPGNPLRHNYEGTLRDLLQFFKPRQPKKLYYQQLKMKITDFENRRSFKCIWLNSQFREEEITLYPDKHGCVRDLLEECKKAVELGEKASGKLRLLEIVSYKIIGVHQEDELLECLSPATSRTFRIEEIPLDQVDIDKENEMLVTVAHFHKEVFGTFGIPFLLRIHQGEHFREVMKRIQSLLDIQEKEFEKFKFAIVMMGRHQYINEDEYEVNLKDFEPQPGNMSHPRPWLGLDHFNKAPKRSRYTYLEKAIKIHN
Outline: as §1

USP8 = biological target: T5, USP8 (UniProt P40818)
T5 sequence (whole entry): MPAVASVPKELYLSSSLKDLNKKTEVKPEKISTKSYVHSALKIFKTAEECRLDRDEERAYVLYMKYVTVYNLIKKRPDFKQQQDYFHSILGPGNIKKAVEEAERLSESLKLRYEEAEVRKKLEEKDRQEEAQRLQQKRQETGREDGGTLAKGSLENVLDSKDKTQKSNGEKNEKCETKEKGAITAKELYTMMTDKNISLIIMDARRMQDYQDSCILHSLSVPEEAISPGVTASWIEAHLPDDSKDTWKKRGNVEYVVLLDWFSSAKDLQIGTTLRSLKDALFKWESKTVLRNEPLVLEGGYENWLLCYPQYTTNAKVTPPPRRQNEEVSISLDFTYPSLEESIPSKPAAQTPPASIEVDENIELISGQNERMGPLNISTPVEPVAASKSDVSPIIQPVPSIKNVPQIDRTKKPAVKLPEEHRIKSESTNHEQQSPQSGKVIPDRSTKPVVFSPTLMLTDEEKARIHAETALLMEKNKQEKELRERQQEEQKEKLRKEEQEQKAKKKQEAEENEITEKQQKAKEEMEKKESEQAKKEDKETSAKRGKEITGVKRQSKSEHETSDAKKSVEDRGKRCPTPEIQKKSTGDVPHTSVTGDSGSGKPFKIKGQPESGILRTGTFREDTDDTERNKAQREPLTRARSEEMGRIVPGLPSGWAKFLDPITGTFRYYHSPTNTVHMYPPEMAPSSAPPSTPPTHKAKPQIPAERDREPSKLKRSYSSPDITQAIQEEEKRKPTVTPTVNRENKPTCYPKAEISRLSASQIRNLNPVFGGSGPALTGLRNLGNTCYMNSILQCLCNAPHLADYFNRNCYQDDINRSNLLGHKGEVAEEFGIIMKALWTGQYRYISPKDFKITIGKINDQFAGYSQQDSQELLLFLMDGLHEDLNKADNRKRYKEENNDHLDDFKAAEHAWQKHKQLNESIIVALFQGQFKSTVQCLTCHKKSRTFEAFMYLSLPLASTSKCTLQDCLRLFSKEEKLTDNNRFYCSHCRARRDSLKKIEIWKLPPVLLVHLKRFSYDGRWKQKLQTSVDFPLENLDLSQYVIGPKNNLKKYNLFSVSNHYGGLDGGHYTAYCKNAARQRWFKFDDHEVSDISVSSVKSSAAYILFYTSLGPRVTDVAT
Outline: as §1

USP9X = USP9X (UniProt Q93008)
Outline: as §1

UniProt O00487 = biological target: UniProt O00487
Sequence of UniProt O00487 (O00487 whole entry): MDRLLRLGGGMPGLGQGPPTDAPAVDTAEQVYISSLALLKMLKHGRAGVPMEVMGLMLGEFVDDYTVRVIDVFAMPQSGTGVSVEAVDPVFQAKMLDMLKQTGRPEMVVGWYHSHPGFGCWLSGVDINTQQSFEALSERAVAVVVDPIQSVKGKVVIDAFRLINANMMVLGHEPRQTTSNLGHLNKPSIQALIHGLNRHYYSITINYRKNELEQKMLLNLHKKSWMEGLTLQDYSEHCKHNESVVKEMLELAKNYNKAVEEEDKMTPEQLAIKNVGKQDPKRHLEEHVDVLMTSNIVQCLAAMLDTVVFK
Outline: as §1

Measured: log2 ratio of Biotin-Ahx-Ub-VS probe labelling

O=C(CCl)N1CCC(c2ccn[nH]2)C1 (stereo not given)
inactive: USP42 -0.237 | USP46 -0.0632 | USP47 -0.0366 | USP48 -0.675 | USP5 -0.0093 | USP54 -0.0323 | USP7 -0.384 | USP8 -0.487 | USP9X -0.391 | UniProt O00487 0.0518
